Data from PubChem BioAssay (NCATS).
Records with an inconclusive call do not appear. A call without a number means that no potency is given here. The source made the active and inactive calls. The call rests on the fitted dose curve; in most records, active means well fitted curve in the direction sought with a large enough effect; inconclusive means small, poorly fitted or top-dose-only effect, or another doubt; inactive means no such curve, though single readings can be large; an effect the other way counts as inactive or inconclusive.

What was measured:
[1] = target: Aldehyde dehydrogenase, mitochondrial (Homo sapiens) (UniProt P05091); experiment: qHTS for Inhibitors of the Aldehyde Dehydrogenase Family (ALDH2) Primary screen (AID 2061308); further: nearly all actives have a fitted effect of over 55% in size
[2] = target: Retinaldehyde dehydrogenase 3 (Homo sapiens) (UniProt P47895); experiment: qHTS for Inhibitors of the Aldehyde Dehydrogenase Family (ALDH1A3) Primary screen (AID 2061315)

Row | SMILES | Potency [1] | Potency [2]
1 | O=C(Nc1ccc(Br)c(Br)c1)Nc1nnc(-c2cccnc2)s1 | inactive | inactive
2 | CCOc1ccc(CCNC(=O)c2cc3ccccc3n2Cc2ccc(Cl)c(F)c2)cc1OCC | inactive | inactive
3 | Cc1cc(C)nc(NC(=S)N2CCN(c3ccc(N4CCCC4)nn3)CC2)c1 | inactive | inactive
4 | Cc1noc(C)c1-c1ccc2ncnc(NCC3CCCCN3C)c2c1 (centres undefined) | inactive | inactive
5 | Cc1ccc(S(=O)(=O)Nc2cnccc2C(=O)Nc2nc(-c3ccc(F)cc3)cs2)cc1 | inactive | inactive
6 | CN(C)c1ccc(C2N=C(Nc3nc4ccccc4o3)NC3=C2C(=O)CCC3)cc1 (centres undefined) | inactive | inactive
7 | O=C(Nc1nnc(-c2ccncc2)s1)Nc1cc(C(F)(F)F)ccc1F | inactive | inactive
8 | C=C(NC(=O)C(=C)NC(=O)c1csc(C2=NC3c4csc(n4)C4NC(=O)c5csc(n5)C(C(C)(O)C(C)O)NC(=O)C5CSC(=N5)/C(=C/C)NC(=O)C(C(C)O)NC(=O)c5csc(n5)C3(CC2)NC(=O)C(C)NC(=O)C(=C)NC(=O)C(C)NC(=O)C(C(C)CC)NC2C=Cc3c(C(C)O)cc(nc3C2O)C(=O)OC4C)n1)C(N)=O (centres undefined) | inactive | inactive
9 | COc1ccc(-c2ccc3ncnc(NCCc4cnc[nH]4)c3c2)cc1OC | inactive | inactive
10 | Fc1ccccc1-c1nnc2n1N=C(c1ccc(OC(F)F)c(OCC3CC3)c1)CS2 | inactive | inactive
11 | COC(=O)c1c(-c2ccccc2)no[n+]1[O-] | inactive | inactive
12 | O=C(CN1C(=O)N/C(=C\c2cccn2-c2cccc(C(=O)O)c2)C1=O)Nc1cccc(Cl)c1 | inactive | inactive
